Measurements: ChEMBL document CHEMBL2218924, “A broad activity screen in support of a chemogenomic map for kinase signalling research and drug discovery” (Biochem J, 2013)

Tests used:
[1] = target: Serine/threonine-protein kinase MRCK beta (Homo sapiens) (UniProt Q9Y5S2); settings: at 1 µM
[2] = target: Serine/threonine-protein kinase MRCK beta (Homo sapiens) (UniProt Q9Y5S2); settings: at 10 µM
[3] = target: Ribosomal protein S6 kinase alpha-5 (Homo sapiens) (UniProt O75582); settings: at 1 µM
Chain of Ribosomal protein S6 kinase alpha-5 (Homo sapiens) (O75582 whole entry, looked up): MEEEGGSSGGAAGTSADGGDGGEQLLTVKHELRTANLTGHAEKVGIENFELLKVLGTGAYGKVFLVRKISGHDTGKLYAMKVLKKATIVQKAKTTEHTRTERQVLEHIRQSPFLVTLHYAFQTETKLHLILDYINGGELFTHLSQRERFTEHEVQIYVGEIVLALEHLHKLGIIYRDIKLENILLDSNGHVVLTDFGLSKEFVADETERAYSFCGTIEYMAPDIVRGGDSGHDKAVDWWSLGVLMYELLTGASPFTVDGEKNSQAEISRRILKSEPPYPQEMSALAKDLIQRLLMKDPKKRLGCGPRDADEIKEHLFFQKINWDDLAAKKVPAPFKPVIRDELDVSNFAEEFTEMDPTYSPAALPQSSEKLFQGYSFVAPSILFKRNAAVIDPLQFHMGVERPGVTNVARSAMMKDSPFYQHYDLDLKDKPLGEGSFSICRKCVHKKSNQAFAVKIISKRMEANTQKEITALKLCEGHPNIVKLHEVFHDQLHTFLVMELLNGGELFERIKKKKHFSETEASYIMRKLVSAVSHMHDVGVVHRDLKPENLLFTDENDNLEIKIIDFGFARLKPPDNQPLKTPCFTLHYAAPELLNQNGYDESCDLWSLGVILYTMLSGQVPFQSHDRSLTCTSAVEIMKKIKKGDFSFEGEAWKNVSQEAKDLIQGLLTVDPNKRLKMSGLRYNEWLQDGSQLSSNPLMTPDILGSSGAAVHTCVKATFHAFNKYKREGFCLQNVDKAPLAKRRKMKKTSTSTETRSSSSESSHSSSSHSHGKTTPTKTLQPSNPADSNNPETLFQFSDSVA

[4] = target: Ribosomal protein S6 kinase alpha-5 (Homo sapiens) (UniProt O75582); settings: at 10 µM
[5] = target: Ribosomal protein S6 kinase alpha-4 (Homo sapiens) (UniProt O75676); settings: at 1 µM
Chain of Ribosomal protein S6 kinase alpha-4 (Homo sapiens) (O75676 whole entry, looked up): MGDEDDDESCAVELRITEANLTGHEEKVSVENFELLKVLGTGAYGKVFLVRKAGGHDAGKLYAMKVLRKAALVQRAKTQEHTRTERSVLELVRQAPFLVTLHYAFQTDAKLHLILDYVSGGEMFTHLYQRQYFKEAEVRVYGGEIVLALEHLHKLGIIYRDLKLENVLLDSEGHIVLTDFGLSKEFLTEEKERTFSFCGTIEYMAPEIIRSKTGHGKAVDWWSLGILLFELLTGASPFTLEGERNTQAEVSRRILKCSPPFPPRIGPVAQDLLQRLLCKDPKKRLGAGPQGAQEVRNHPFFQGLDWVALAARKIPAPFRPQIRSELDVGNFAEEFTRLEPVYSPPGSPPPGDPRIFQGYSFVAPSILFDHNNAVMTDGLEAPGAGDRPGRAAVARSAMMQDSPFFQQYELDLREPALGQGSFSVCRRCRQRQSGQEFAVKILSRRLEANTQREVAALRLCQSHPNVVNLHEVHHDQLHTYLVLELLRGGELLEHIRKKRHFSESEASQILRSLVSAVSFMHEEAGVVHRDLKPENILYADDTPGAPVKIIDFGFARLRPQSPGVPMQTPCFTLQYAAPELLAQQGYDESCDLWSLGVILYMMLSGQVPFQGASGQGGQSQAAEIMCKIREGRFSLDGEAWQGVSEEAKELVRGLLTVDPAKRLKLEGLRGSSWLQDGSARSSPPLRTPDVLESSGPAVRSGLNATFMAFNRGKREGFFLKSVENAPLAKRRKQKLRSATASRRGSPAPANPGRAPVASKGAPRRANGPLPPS

[6] = target: Ribosomal protein S6 kinase alpha-4 (Homo sapiens) (UniProt O75676); settings: at 10 µM
[7] = target: SRSF protein kinase 3 (Homo sapiens) (UniProt Q9UPE1); settings: at 1 µM
Chain of SRSF protein kinase 3 (Homo sapiens) (Q9UPE1 whole entry): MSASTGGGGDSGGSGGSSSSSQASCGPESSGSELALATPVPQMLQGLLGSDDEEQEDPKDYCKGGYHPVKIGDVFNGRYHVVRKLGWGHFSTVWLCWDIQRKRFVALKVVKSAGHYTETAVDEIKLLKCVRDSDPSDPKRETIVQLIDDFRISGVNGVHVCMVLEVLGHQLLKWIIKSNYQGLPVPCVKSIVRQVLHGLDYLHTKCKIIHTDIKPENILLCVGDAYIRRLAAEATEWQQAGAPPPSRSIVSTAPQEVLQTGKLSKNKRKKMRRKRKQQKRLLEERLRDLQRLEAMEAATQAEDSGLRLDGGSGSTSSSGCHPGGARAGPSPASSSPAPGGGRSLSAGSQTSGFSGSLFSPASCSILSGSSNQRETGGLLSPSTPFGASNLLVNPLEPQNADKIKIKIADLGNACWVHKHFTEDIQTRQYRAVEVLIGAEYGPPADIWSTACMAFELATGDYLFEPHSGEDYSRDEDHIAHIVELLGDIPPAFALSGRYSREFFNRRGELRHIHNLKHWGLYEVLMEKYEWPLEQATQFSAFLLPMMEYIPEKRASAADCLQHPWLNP

[8] = target: SRSF protein kinase 3 (Homo sapiens) (UniProt Q9UPE1); settings: at 10 µM
[9] = target: T1, Serine/threonine-protein kinase 4 (Homo sapiens) (UniProt Q13043); settings: at 1 µM
T1 sequence (whole entry): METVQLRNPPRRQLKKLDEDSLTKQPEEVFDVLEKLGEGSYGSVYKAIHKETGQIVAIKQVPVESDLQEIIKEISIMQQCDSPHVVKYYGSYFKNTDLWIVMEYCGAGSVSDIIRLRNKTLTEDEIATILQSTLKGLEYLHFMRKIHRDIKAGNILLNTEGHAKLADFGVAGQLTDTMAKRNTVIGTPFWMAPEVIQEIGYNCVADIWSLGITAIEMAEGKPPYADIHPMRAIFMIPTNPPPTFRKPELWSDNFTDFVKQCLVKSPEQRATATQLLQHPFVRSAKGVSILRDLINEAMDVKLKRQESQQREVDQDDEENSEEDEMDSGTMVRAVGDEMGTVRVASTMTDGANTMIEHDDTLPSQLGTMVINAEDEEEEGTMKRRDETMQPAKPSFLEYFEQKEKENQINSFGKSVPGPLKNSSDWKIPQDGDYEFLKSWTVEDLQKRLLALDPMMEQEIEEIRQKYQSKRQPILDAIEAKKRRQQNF

[10] = target: T1, Serine/threonine-protein kinase 4 (Homo sapiens); settings: at 10 µM
[11] = target: T2, Serine/threonine-protein kinase 3 (Homo sapiens) (UniProt Q13188); settings: at 1 µM
T2 sequence (whole entry): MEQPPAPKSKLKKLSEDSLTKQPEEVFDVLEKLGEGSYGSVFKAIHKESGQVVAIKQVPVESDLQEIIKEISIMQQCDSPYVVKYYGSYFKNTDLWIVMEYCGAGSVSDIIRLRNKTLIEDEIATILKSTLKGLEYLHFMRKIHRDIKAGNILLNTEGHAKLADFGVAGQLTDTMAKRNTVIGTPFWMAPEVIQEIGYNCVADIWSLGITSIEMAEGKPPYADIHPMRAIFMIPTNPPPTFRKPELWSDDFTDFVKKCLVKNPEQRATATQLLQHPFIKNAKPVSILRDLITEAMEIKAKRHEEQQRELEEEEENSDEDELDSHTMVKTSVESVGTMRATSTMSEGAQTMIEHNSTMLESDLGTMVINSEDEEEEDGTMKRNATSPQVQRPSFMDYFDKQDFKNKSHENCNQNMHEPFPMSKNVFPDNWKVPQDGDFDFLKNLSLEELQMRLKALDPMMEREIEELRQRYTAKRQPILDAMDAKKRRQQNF

[12] = target: T2, Serine/threonine-protein kinase 3 (Homo sapiens); settings: at 10 µM
[13] = target: Serine/threonine-protein kinase 24 (Homo sapiens) (UniProt Q9Y6E0); settings: at 1 µM
Chain of Serine/threonine-protein kinase 24 (Homo sapiens) (Q9Y6E0 whole entry, looked up): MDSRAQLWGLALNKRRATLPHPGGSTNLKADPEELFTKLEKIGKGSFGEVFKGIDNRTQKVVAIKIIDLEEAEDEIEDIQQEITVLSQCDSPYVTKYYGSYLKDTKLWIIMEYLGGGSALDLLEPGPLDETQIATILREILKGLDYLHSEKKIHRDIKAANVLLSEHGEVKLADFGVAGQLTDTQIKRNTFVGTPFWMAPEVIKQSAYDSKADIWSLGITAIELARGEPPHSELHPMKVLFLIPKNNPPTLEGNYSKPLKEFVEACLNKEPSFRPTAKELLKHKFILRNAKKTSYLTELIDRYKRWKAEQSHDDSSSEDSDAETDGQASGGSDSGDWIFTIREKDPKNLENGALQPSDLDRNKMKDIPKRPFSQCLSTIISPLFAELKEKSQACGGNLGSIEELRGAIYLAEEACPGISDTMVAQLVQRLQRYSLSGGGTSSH

[14] = target: Serine/threonine-protein kinase 24 (Homo sapiens) (UniProt Q9Y6E0); settings: at 10 µM
[15] = target: T3, Tyrosine-protein kinase Mer (Homo sapiens) (UniProt Q12866); settings: at 1 µM
T3 sequence (whole entry): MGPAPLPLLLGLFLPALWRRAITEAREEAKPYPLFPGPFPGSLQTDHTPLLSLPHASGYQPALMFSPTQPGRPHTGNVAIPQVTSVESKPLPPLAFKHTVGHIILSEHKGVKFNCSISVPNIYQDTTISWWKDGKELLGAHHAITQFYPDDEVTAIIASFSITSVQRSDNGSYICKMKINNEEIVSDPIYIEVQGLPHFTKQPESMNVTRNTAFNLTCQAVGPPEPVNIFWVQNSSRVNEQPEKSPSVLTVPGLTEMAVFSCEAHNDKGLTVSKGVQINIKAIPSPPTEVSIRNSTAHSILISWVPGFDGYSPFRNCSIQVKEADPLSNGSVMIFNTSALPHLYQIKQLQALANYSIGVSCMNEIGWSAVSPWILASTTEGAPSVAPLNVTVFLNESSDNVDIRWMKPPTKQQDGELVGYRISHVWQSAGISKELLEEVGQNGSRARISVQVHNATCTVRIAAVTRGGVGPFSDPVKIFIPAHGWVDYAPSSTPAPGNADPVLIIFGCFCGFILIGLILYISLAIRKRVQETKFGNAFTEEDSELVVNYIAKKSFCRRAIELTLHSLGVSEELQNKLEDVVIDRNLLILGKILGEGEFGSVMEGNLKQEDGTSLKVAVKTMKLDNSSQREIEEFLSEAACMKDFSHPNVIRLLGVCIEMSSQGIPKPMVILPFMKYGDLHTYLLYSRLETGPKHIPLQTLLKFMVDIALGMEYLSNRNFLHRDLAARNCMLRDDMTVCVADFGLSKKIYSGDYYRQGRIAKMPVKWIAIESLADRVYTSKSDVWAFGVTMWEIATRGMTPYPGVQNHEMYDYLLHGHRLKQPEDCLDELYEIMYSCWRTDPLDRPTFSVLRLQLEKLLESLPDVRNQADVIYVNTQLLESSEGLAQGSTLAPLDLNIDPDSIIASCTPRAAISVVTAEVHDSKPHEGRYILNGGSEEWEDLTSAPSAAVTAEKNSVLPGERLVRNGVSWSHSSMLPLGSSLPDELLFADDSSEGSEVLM

[16] = target: T3, Tyrosine-protein kinase Mer (Homo sapiens); settings: at 10 µM
[17] = target: Hepatocyte growth factor receptor (Homo sapiens) (UniProt P08581); settings: at 1 µM
[18] = target: Hepatocyte growth factor receptor (Homo sapiens) (UniProt P08581); settings: at 10 µM
[19] = target: MAP kinase-interacting serine/threonine-protein kinase 2 (Homo sapiens) (UniProt Q9HBH9); settings: at 1 µM
Chain of MAP kinase-interacting serine/threonine-protein kinase 2 (Homo sapiens) (Q9HBH9 whole entry, looked up): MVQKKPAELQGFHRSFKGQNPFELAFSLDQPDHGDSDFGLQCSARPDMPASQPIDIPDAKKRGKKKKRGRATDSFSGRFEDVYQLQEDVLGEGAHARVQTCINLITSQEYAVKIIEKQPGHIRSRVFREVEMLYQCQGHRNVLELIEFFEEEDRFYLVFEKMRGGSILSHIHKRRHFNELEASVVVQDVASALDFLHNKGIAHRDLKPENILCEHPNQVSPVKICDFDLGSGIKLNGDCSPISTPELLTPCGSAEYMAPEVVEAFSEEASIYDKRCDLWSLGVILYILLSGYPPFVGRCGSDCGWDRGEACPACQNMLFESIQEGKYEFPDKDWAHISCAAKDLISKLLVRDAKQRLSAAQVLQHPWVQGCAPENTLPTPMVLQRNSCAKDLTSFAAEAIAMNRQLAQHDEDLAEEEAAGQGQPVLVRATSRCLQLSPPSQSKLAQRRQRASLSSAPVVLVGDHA

[20] = target: MAP kinase-interacting serine/threonine-protein kinase 2 (Homo sapiens) (UniProt Q9HBH9); settings: at 10 µM

Chain of Serine/threonine-protein kinase MRCK beta (Homo sapiens) (Q9Y5S2 whole entry): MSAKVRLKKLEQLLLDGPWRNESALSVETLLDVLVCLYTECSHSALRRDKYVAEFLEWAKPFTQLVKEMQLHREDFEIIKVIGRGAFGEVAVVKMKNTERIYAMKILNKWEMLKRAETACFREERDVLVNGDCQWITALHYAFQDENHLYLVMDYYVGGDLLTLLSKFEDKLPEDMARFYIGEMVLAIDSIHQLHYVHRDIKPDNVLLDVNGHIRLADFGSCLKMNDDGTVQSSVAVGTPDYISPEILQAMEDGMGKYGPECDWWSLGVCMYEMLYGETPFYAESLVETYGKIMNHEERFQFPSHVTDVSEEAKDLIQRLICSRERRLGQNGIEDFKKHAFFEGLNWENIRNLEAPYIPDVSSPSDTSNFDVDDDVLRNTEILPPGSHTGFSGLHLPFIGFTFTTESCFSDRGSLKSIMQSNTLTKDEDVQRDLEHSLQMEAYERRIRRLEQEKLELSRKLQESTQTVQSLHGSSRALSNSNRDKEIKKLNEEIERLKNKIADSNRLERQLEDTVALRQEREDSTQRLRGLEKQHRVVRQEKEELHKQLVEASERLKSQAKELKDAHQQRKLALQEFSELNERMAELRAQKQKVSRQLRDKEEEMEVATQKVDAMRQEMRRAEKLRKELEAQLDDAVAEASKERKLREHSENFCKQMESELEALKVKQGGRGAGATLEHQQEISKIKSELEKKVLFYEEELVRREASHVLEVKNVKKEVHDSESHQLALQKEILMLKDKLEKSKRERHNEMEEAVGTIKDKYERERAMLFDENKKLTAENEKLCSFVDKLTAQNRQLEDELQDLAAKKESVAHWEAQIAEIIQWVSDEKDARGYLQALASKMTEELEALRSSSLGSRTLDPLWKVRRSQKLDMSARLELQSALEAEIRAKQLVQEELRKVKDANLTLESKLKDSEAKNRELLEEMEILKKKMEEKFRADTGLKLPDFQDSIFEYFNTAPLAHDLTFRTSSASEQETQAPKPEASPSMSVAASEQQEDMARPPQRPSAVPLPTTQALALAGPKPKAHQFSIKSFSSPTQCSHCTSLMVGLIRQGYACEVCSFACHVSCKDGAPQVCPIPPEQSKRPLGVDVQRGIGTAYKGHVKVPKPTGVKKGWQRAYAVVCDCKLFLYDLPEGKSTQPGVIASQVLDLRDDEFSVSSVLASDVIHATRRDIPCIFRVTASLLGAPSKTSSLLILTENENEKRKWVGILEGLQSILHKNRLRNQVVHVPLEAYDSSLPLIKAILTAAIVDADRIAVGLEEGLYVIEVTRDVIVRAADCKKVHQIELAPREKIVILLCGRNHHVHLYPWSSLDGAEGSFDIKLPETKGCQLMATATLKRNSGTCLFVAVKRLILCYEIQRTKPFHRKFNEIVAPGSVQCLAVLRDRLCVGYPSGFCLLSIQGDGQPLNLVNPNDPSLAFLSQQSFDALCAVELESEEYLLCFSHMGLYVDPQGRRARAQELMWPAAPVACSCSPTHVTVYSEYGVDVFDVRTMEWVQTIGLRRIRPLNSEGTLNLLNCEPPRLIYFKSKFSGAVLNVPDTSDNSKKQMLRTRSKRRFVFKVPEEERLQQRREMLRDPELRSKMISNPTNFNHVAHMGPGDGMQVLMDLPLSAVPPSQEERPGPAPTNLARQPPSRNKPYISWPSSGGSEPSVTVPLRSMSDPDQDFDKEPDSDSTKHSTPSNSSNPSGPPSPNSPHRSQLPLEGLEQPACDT

| SMILES | residual activity [1] [%] | residual activity [2] [%] | residual activity [3] [%] | residual activity [4] [%] | residual activity [5] [%] | residual activity [6] [%] | residual activity [7] [%] | residual activity [8] [%] | residual activity [9] [%] | residual activity [10] [%] | residual activity [11] [%] | residual activity [12] [%] | residual activity [13] [%] | residual activity [14] [%] | residual activity [15] [%] | residual activity [16] [%] | residual activity [17] [%] | residual activity [18] [%] | residual activity [19] [%] | residual activity [20] [%] |
| --- | --- | --- | --- | --- | --- | --- | --- | --- | --- | --- | --- | --- | --- | --- | --- | --- | --- | --- | --- | --- |
| Nc1ccc2ncnc(NCCc3ccc(Oc4ccccc4)cc3)c2c1 | 103 | 107 | 109 | 111 | 92 | 72 | 111 | 86 | 89 | 102 | 100 | 72 | 99 | 72 | 95 | 62 | 124 | 80 | 105 | 74 |
| Oc1n[nH]c2nnc(-c3c(-c4ccccc4)nn4ccccc34)cc12 | 88 | 83 | 109 | 111 | 92 | 87 | 98 | 73 | 72 | 96 | 96 | 86 | 72 | 71 | 98 | 105 | 104 | 113 | 107 | 99 |
| COc1ccc(OC)c2c(=S)c3ccccc3[nH]c12 | 88 | 95 | 93 | 122 | 100 | 89 | 103 | 79 | 74 | 99 | 96 | 93 | 80 | 85 | 99 | 85 | 118 | 119 | 97 | 77 |
| COc1ccc(C(=O)Nc2sc3c(c2C(N)=O)CCCC3)cc1OC | 89 | 74 | 123 | 88 | 91 | 99 | 104 | 93 | 92 | 95 | 105 | 91 | 68 | 65 | 107 | 86 | 120 | 110 | 99 | 82 |
| NC(=O)c1ccc2[nH]c(-c3ccc(Oc4ccc(Cl)cc4)cc3)nc2c1 | 94 | 106 | 115 | 139 | 94 | 102 | 98 | 72 | 97 | 87 | 100 | 74 | 79 | 82 | 95 | 95 | 128 | 101 | 61 | 19 |
| CC[n+]1c(/C=C/N(C)c2ccccc2)n(-c2ccccc2)c2ccc(-c3nc4ccccc4s3)cc21 | 98 | 83 | 139 | 99 | 108 | 96 | 107 | 82 | 103 | 73 | 109 | 71 | 78 | 79 | 113 | 48 | 97 | 74 | 104 | 63 |
| CC#CC(=O)Nc1cc2c(Nc3ccc(F)c(Cl)c3)ncnc2cn1 | 95 | 79 | 123 | 102 | 97 | 105 | 90 | 74 | 90 | 84 | 103 | 94 | 71 | 75 | 107 | 94 | 111 | 84 | 101 | 90 |
| N#C/C(=C(\N)Sc1ccc(N)cc1)c1ccccc1C(F)(F)F | 94 | 98 | 85 | 95 | 97 | 84 | 109 | 95 | 105 | 104 | 76 | 80 | 70 | 62 | 94 | 94 | 98 | 90 | 102 | 106 |
| Cc1ccc(NC2=CC(=O)c3sc(C)nc3C2=O)cc1 | 87 | 86 | 106 | 113 | 96 | 90 | 101 | 103 | 72 | 111 | 109 | 100 | 78 | 83 | 98 | 110 | 91 | 118 | 98 | 110 |
| COc1cccc(-c2cc(=O)c3ccccc3o2)c1N | 102 | 95 | 104 | 117 | 94 | 98 | 109 | 110 | 86 | 114 | 97 | 98 | 91 | 89 | 96 | 101 | 117 | 116 | 107 | 113 |
| O=C(Nc1cccc(Nc2nccc(Nc3cccc(C(F)(F)F)c3)n2)c1)C1CC1 | 103 | 88 | 114 | 89 | 89 | 89 | 105 | 89 | 110 | 92 | 89 | 60 | 72 | 65 | 72 | 70 | 79 | 55 | 70 | 77 |
| CO[C@@H]1[C@H](N(C)C(=O)c2ccccc2)C[C@H]2O[C@]1(C)n1c3ccccc3c3c4c(c5c6ccccc6n2c5c31)C(=O)NC4 | 85 | 68 | 13 | 8 | 12 | 8 | 96 | 77 | 1 | 2 | 3 | 0 | 17 | 7 | 8 | 6 | 35 | 40 | 44 | 27 |
| CCN(CC)CCCCN1c2ccccc2Oc2ccc(Cl)cc21 | 108 | 99 | 146 | 119 | 111 | 116 | 104 | 97 | 106 | 100 | 118 | 112 | 85 | 99 | 110 | 62 | 128 | 108 | 107 | 84 |
| O=c1cc(-c2cccc3c2Sc2ccccc2S3)oc(N2CCOCC2)c1 | 93 | 93 | 104 | 116 | 95 | 90 | 103 | 94 | 99 | 109 | 92 | 93 | 98 | 81 | 99 | 89 | 106 | 120 | 100 | 94 |
